Sampled rows, rich in hits. Any-hit rate of the full collection: about 2.4%.
TGFb SMAD3 inh: qHTS for Inhibitors of TGF-b. Potency, µM (doses to about 46.1 µM), without a hit: top-dose activity, negative = inhibition, most hits filed as inhibitors. 1.2% of 410,000 active. HepG2 CAGA-GFP TGF-b/SMAD3 reporter, GFP fluorescence, 18 h; TGF-beta stimulated, 500 pg/mL final; note: % is set by controls: 0 for no effect and ±100 for the full control effect; nearly all actives have a fitted effect of over 65% in size
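Read-out: total well GFP (ex488/em500-530) summed from mean per-cell fluorescence. Cells: HEPG2 CAGA-GFP, 1% FBS DMEM, 18 h at 37 degrees C with 500 pg/mL final TGF-beta. Unstimulated wells served as the full-inhibition control; stimulated DMSO wells = 0%.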
Anesthetic bind: qHTS Assay for Identification of Novel General Anesthetics; Ferritin light chain (Equus caballus), P02791; 0.074% of 350,000 active; apoferritin/1-aminoanthracene competitive binding, fluorescence; Potency, µM (series often up to 77.5 µM), without a hit: at the top dose activity change, negative = displacement, usual class: inhibitors; note: % is set by controls: 0 for no effect and ±100 for the full control effect; nearly all actives have a fitted effect of over 20% in size
Target sequence (P02791 2-175 limits assumed): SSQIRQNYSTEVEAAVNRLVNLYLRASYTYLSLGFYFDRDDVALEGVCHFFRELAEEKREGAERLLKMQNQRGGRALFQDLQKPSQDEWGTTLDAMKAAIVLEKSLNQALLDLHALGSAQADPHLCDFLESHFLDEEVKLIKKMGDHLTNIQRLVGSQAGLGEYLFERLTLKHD
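Probe: 1-aminoanthracene (50% saturated, PBS). Protein: horse-spleen apoferritin, 10 uM. Incubation: 10 min, room temperature. Detection: 380 nm excitation, 535 nm emission. Analysis: normalized response, four-parameter Hill.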
ATXN2 expr inh: Primary qHTS for Inhibitors of ATXN expression | AID 1745845, 2022 | HEK-293 ATXN2-luciferase reporter, luminescence, 24 h | Potency, µM (highest dose often 57 µM), without a hit: top-dose activity change, negative = inhibition, most hits filed as inhibitors | 0.72% of 360,000 active; note: % is set by controls: 0 for no effect and ±100 for the full control effect; nearly all actives have a fitted effect of over 55% in size
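qHTS (up to 57 uM final) was run with 24 h compound exposure of reporter cells at 37 °C. Each well was multiplexed: SteadyGlo luminescence measured ATXN2-luciferase expression after a fluorogenic Gly-Phe-AFC viability readout (25 uM final).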
HepG2 tox: qHTS for Inhibitors of TGF-b: Cytotox Counterscreen. Potency, µM (titrated, usually from 46.1 µM), inactives show at the highest dose activity change, negative = cytotoxicity, usual class: cytotoxic. AID 588856, 2011. HepG2 CAGA-GFP viability, ATP luminescence, 18 h. 0.76% of 410,000 active
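CellTiter-Glo luminescence gave cytotoxicity after 18 hours at 37 degrees C. The cells were HepG2 CAGA-GFP in 1% FBS DMEM, stimulated with 500 pg/mL TGF-beta after compound addition. %Activity was normalised to no-cell wells (complete cell-killing) and DMSO (no toxicity), and curves were fitted and classified.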
ATXN viability: Viability Counterscreen for Primary qHTS for Inhibitors of ATXN expression; S2 cells (HEK-293 line with an ATXN2-luciferase reporter) viability, CellTiter-Fluor protease fluorescence, 24 h; Potency, µM (top dose mostly 56.7 µM), hits mostly cytotoxic; 0.49% of 400,000 active; note: nearly all actives have a fitted effect of over 40% in size
An asterisk follows results filed as active; i = inactive; u = inconclusive; x = not tested or not shown; ! = not confirmed by another sample; [ ] = dose if it differs, or a comment. Calls come from the whole dose curve; as a rule, active = well fitted curve in the direction sought with a large enough effect; inconclusive = small, poorly fitted or top-dose-only effect, or another doubt; inactive = no such curve, though single readings can be large; an effect the other way counts as inactive or inconclusive. Potency is the fitted concentration of half-maximal effect.

SMILES | TGFb SMAD3 inh | Anesthetic bind | ATXN2 expr inh | HepG2 tox | ATXN viability
CC(=O)NC(c1cc(Cl)c2cccnc2c1O)C(C)C (stereo not given) | 6.3µM* | x | 5.6µM* | -27% | 5µM*
C[C@@](N)(Cc1ccc(O)c(O)c1)C(=O)O | x | 35%[29.3 µM] | x | x | u
CC1(C)CC(N=c2cc(-c3ccccc3)oc3ccc(Cl)cc23)CC(C)(C)N1 | u | -19% | 1%[11.3 µM] | 16µM* | i
CCOC(=O)c1[nH]ncc1CN1CCN(Cc2ccc(C)cc2)C(CCO)C1 (stereo not given) | 6% | -4% | -4% | 12% | i
O=C(Nc1cccc(Cl)c1)c1ccccc1 | -11% | x | 31% | -30% | i
CCN1CCN(Cc2ccc(NC(=O)c3cc(NC(=O)c4cc(-c5ccc(OC)cc5)n[nH]4)cc(OC)c3)cc2C(F)(F)F)CC1 | u | -9% | 14µM* | -112% | 18µM*
c1ccc2c(c1)ccn2-n1ccc2ccccc21 | 16µM* | x | x | -58% | x
CN1CCN(CCNC(=O)c2cnn(-c3cccc(Cl)c3)c2C2CCN(C(=O)OC(C)(C)C)CC2)CC1 | 2% | -12% | x | -36% | x
COc1ccc(F)c(CN2CCC3(CCC(CNC(=O)c4cc(C)nn4C)O3)CC2)c1 (stereo not given) | x | x | x | x | i
Nc1cccc2nc3ccccc3cc12 | u | 360% | 7.9µM* | 14% | x
COc1cc(=O)n2c(c1C(=O)N1CCc3ccccc3C1)CCN(Cc1ccc(CO)o1)CC2 | x | x | x | x | i
COC(=O)c1ccc2nc(C3CCCCC3)c(CC(C)(C)C)n2c1 | u | x | u | 10µM* | x
O=C(COC(=O)Cn1cnc2ccccc2c1=O)Nc1ccc(Cl)c(C(F)(F)F)c1 | -16% | 25µM* | -8% | -13% | i
O=C1CN(CC(=O)N2CCOCC2)c2ccccc2O1 | x | -24% | x | x | x
Cc1ccnc2c1ccc1c(C)ccnc12 | 4.5µM* | x | 5.3µM* | 16µM* | x
CCOC(=O)c1ccc(/C=C2/C=C(c3ccccc3)N(c3ccc(Cl)c(C(=O)O)c3)C2=O)cc1 | -29% | -21% | 11µM* | -35% | u
Cc1ccc2c(=O)c3cccc(CC(=O)O)c3oc2c1C | x | 6% | 24µM* | x | x
Cc1cc(O)c(C(C)C)cc1N=Cc1ccccc1[N+](=O)[O-] | 4% | x | 18µM* | -4% | u
Nc1c(Cl)cc(/C=C2\C=Cc3ccccc32)cc1Cl | -14% | x | x | -49% | x
Cc1cc(C)c(O)c(-c2n[nH]c3c2C(c2cccc(O)c2)N(Cc2ccco2)C3=O)c1 (stereo not given) | u | -5% | -25% | -98% | 28µM*
CCc1cccc(NS(=O)(=O)c2ccc3c(c2)CC(C)N3C(=O)C2CC2)c1 (stereo not given) | 7.1µM* | 4% | -39% | -29% | u
O=C(Oc1ccc(Br)cc1C(=S)N1CCCCC1)c1cc([N+](=O)[O-])cc([N+](=O)[O-])c1 | u | 32µM* | -9% | -18% | i
COC(=O)[C@@H]1CC[C@H](C)[C@@H](c2ccc(C)cc2)N1C(=O)c1ccc(/C=N/O[C@@H](C)c2cn([C@H](CO)Cc3ccccc3)nn2)cc1 | x | -18% | x | x | x
COc1ccc(NC(=O)c2ccc3oc(=O)c(S(=O)(=O)c4ccc(C)cc4)cc3c2)cc1OC | -25% | -12% | 2% | -46% | i
Cc1ccc(S(=O)(=O)/N=C2/C=C(Sc3ncn[nH]3)C(=O)c3ccccc32)c(C)c1 | x | -16% | x | x | x
SMILES | TGFb SMAD3 inh | Anesthetic bind | ATXN2 expr inh | HepG2 tox | ATXN viability
COc1ccc(CC(N)c2csc(NC(=O)c3cc(C(C)(C)C)oc3C)n2)cc1 (stereo not given) | u | x | u | -103% | 28µM*
C/C(=N\Nc1cc(C)nc(-c2ccccc2O)n1)c1ccccc1 | -11% | -7% | 2% | -19% | i
CCOC(=O)CN1C(=O)Nc2ccc(Br)cc2C1c1ccccc1 (stereo not given) | -7% | u | -7% | -15% | i
Cc1ccc(C)c(S(=O)(=O)NCCc2csc(-c3ccc(Cl)cc3)n2)c1 | 11µM* | -3% | u | -94% | u
CCCCCS(=O)(=O)c1oc(-c2cccs2)nc1S(=O)(=O)c1ccc(C)cc1 | 7.9µM* | -2% | x | -104% | x
Cc1oc(-c2ccc(Cl)cc2)nc1CS(=O)CC(=O)N1CCN(c2cccc(C(F)(F)F)c2)CC1 (stereo not given) | 8.9µM* | -6% | x | 20µM* | x
COC(=O)c1nc2n(n1)C(c1cc(OC)ccc1OC)C(C(=O)Nc1ccc(C)cc1C)=C(C)N2 (stereo not given) | 4% | 4% | 5% | -1% | i
O=C(NOCC1CC1)c1ccc(F)c(F)c1Nc1ccc(I)cc1Cl | x | x | 31µM* | x | u
C[C@@H]1CN([C@@H](C)CO)C(=O)Cc2cc(NC(=O)Nc3ccc(F)cc3)ccc2O[C@@H]1CN(C)Cc1ccc(Cl)c(Cl)c1 | u | x | u | 16µM* | u
COC(=O)c1cc2c(n1S(=O)(=O)c1ccc(C)cc1)C(=O)C(=O)c1[nH]cc(C(=O)OCc3ccccc3)c1-2 | u | x | 3µM* | 0.71µM* | 4.7µM*
O=C(CCNC(=O)Cn1cnc2ccccc2c1=O)NCC1COc2ccccc2O1 (stereo not given) | 0% | -5% | -3% | 13µM* | i
CC1=C(C(=O)OCc2ccc(C)cc2)C(c2ccccc2F)CC(=O)N1 (stereo not given) | 11µM* | 6% | -16% | -38% | i
CC(C)C[C@@H]1NC(=O)[C@H](Cc2ccccc2)N(C)C(=O)[C@H](C)NC(=O)c2ccccc2NC(=O)[C@H](Cc2ccc(O)cc2)N(C)C1=O | -9% | -5% | u | -19% | i
O=C(CNC(=O)c1ccc2c(c1)OCCO2)N/N=C/c1ccc(Cl)cc1 | -27% | u | -3% | -2% | u
Cc1ccnc(NC(=O)c2ccc(OCC3CCCO3)cc2)c1 (stereo not given) | 2% | x | 5.6µM* | -53% | i
O=C(Nc1ccc([N+](=O)[O-])cc1Cl)c1cc(Cl)cc(Cl)c1O | u | x | x | -50% | x
CCN1CCN(C(=O)Cn2ncc3c4ccccc4n(Cc4ccccc4F)c3c2=O)CC1 | -1% | -19% | 11% | 0% | i
O=C(Nc1ccncc1)c1cc2ccccc2cc1O | 13µM* | x | 12% | -14% | u

Screening data as filed in PubChem.
